About 79,000 compounds went through this panel and 15% of them were active in at least one assay; those are over-represented in the sample as a whole. Values without a mark were called inactive. Calls of active or inactive are those of the source. Rule as the data show it: active = growth inhibition above about 70%; inactive = the rest.
How the values were obtained:
[1] = NCI Yeast Anticancer Drug Screen. Data for the rad50 strain (AID 155);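 also: 0% = growth of vehicle-only cultures of the same strain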; details: S. cerevisiae rad50 strain growth inhibition, hits give high values
How it was run: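 Cells are treated with compound, grown, and their growth is then scored against vehicle-only cultures of the same repair-deficient yeast strain.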

[2] = NCI Yeast Anticancer Drug Screen. Data for the mec2-1 strain (AID 157); details: S. cerevisiae mec2-1 strain, hits give high values
How it was run: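 Strain: mec2-1 (DNA repair/cell cycle alteration). Compound exposure, then growth measured; inhibition expressed relative to vehicle.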

[3] = NCI Yeast Anticancer Drug Screen. Data for the sgs1 mgt1 strain (AID 161);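 also: 0% = growth of cultures given vehicle only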; details: S. cerevisiae sgs1 mgt1 strain, hits give high values
How it was run: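 Read-out: growth inhibition vs vehicle controls. Cells: mutant yeast strain deficient in DNA damage repair.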

[4] = NCI Yeast Anticancer Drug Screen. Data for the cln2 rad14 strain (AID 165);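 also: 0% = growth equal to vehicle treated cultures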; details: S. cerevisiae cln2 rad14 strain, hits give high values
How it was run: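 Compounds are applied to the cln2 rad14 yeast strain, and growth is then compared with that of vehicle-treated cultures to give inhibition.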

[5] = NCI Yeast Anticancer Drug Screen. Data for the bub3 strain (AID 167); details: S. cerevisiae bub3 mutant strain, hits give high values
How it was run: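 Part of a panel of yeast mutants defective in DNA damage repair or cell cycle regulation. Each strain is grown with compound, and inhibition is calculated relative to solvent-treated cultures.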

[6] = NCI Yeast Anticancer Drug Screen. Data for the mlh1 rad18 strain (AID 175); details: S. cerevisiae mlh1 rad18 strain growth inhibition, hits give high values
How it was run: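 Read-out is yeast growth inhibition, calculated against vehicle-only controls. The compound was applied to a strain engineered with DNA damage repair alterations.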

[7] = at 5.0 µM (retest, dose inferred, filed as 0.5)
[8] = at 50.0 µM (retest, dose inferred, filed as 5.0)

SMILES | growth inhibition [1, 7] | growth inhibition [1, 8] | growth inhibition ([1]; at 50.0 µM) | growth inhibition [2, 7] [%] | growth inhibition [2, 8] | growth inhibition ([2]; at 50.0 µM) | growth inhibition [3, 7] [%] | growth inhibition [3, 8] | growth inhibition ([3]; at 50.0 µM) | growth inhibition [4, 7] [%] | growth inhibition [4, 8] | growth inhibition ([4]; at 50.0 µM) | growth inhibition [5, 7] [%] | growth inhibition [5, 8] | growth inhibition ([5]; at 50.0 µM) | growth inhibition [6, 7] [%] | growth inhibition [6, 8] | growth inhibition ([6]; at 50.0 µM)
CCOC(=O)c1ccc(N=Cc2ccc(N(CCCl)CCCl)cc2C)cc1 | -4% | 15% | 49.5% | 13 | 22% | 16.4% | 14 | 39% | 67.7% | -8 | -15% | 5.3% | -6 | 2% | 17.2% | 25 | 73% (active) | 37.9%
COc1cc(/C=C(/C)[N+](=O)[O-])ccc1O | 90% (active) | 99% (active) | 99.1% (active) | 13 | 100% (active) | 99.6% (active) | 42 | 54% | 99.5% (active) | 19 | 99% (active) | 98.6% (active) | 14 | 99% (active) | 99.1% (active) | 59 | 99% (active) | 99.2% (active)
C/C(CC(=O)Nc1ccc([N+](=O)[O-])cc1)=N\Nc1ccc([N+](=O)[O-])cc1[N+](=O)[O-] | 76% (active) | 45% | 72% (active) | 48 | 47% | 15.9% | 48 | 40% | 7.6% | 33 | 53% | -33.9% | 17 | 34% | 32.5% | 67 | 36% | 61.9%
CO/C1=C\C(C)=C\C(C)C(O)C(C)C/C(C)=C/C=C/C(OC)C(C(C)C(O)C(C)C2(O)CC(O)C(C)C(C(C)C)O2)OC1=O (configuration not stated) | 1% | 84% (active) | 85.2% (active) | -11 | 59% | 77.3% (active) | 8 | 85% (active) | 84.5% (active) | 9 | 78% (active) | 74.1% (active) | 5 | 88% (active) | 86.2% (active) | 0 | 88% (active) | 81.2% (active)
Cc1cc(N(CCCl)CCCl)ccc1C1N(Cc2ccc(Cl)cc2Cl)CCCN1Cc1ccc(Cl)cc1Cl | 42% | 85% (active) | 40.5% | -4 | 65% | 18.2% | 25 | 91% (active) | 57.5% | 14 | 60% | 14.4% | 22 | 92% (active) | 16.1% | 18 | 96% (active) | 52.2%
CC1=CC(=C2C=CC(=[N+](C)C)C=C2)C=C(C)S1 | 21% | 72% (active) | 55.6% | 10 | 91% (active) | 71.6% (active) | 9 | 94% (active) | 87.3% (active) | 7 | 82% (active) | 77.7% (active) | -2 | 96% (active) | 87.7% (active) | 11 | 90% (active) | 87% (active)
CCCC(C)c1ccccc1OP(=S)(S)Oc1ccccc1C(C)CCC (configuration not stated) | -3% | -3% | 97.3% (active) | -2 | -1% | 97.8% (active) | 2 | -2% | 97.5% (active) | 3 | 0% | 96.5% (active) | -5 | 0% | 95.8% (active) | 0 | -3% | 97.2% (active)
CC(=O)O.[RuH].c1ccc([PH+](c2ccccc2)c2ccccc2)cc1.c1ccc([PH+](c2ccccc2)c2ccccc2)cc1.c1ccc([PH+](c2ccccc2)c2ccccc2)cc1 | -10% | 75% (active) | 43.5% | -15 | 90% (active) | 70.9% (active) | -5 | 68% | 72.5% (active) | -9 | 91% (active) | 75% (active) | 35 | 89% (active) | 72.5% (active) | -20 | 89% (active) | 66.5%
O=C1c2ccccc2CCC1Br (configuration not stated) | -20% | 99% (active) | 99% (active) | 11 | 99% (active) | 99.1% (active) | -3 | 98% (active) | 99.2% (active) | -18 | 99% (active) | 98.6% (active) | -27 | 99% (active) | 98.7% (active) | -13 | 99% (active) | 99% (active)

From PubChem BioAssay (NCI)
